From PubChem BioAssay
S1P3 antagonist: S1P3 receptor antagonists, primary screen, cell-based; CHO S1P3 NFAT-BLA reporter, FRET fluorescence, antagonist mode; inhibition, % at 4.98 µM; 170,000 tested, 0.27% active; AID 485, 2006;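 active = inhibition above the plate cutoff, the mean inhibition of test wells on that plate plus 3 SD, cut at about 28% in these data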;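 note: cells challenged with S1P at its EC80 of 0.8 µM; blue over green emission ratio from cleaved BLA substrate after 4 h stimulation; 0% = S1P-stimulated wells and 100% = unstimulated DMSO-only wells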
EP2 antag: human EP2 receptor antagonists, primary screen, TR-FRET cAMP, C6 glioma cells | 260,000 tested, 0.52% active | C6 glioma cells expressing human EP2; cells stimulated with saturating PGE2 | inhibition, % at 25 µM | Prostaglandin E2 receptor EP2 subtype (Homo sapiens), P43116;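 active = percent inhibition above 40 after rounding to a whole number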;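 note: rat C6 glioma host cells with rolipram phosphodiesterase inhibitor present; the protocol text gives 20 µM as final concentration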
Target sequence (P43116 whole entry, looked up): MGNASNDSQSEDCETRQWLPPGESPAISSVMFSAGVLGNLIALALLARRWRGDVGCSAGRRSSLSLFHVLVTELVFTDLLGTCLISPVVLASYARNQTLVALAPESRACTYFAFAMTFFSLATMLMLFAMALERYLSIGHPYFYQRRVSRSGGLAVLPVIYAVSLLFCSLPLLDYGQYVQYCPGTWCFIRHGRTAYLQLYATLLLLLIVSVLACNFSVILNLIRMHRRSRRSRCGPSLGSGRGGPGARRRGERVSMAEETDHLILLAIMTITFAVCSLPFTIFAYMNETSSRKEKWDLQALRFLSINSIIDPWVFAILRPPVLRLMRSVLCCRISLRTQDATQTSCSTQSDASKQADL
EP2 mod: EP2 receptor modulators, cAMP readout, primary screen, cell-based, HTRF cAMP, PGE2 stimulation; AID 940, 2007; 260,000 tested, 0.83% active; EP2-expressing cells, cAMP HTRF FRET, PGE2 co-stimulation; induction, % at 25 µM; Prostaglandin E2 receptor EP2 subtype (Homo sapiens), P43116;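 active = compounds whose cAMP rise, as percent of the full-agonist control response, exceeds 60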;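 note: rat C6 glioma line stably carrying human EP2 under a CMV promoter; the protocol text gives 20 µM as final concentration; 100% = response of wells given 1 µM PGE2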
S1P4 agonist: S1P4 receptor agonists, primary screen, cell-based; S1P4-expressing cell line, agonist reporter assay; 220,000 tested, 0.35% active; activation, % at 4.98 µM; in the data active = activation above about 11%;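 note: 0% = DMSO vehicle and 100% = reference agonist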
Insulin prom inh: inhibitors of insulin promoter-driven GFP, primary screen, imaging, TRM-6 cells (human fetal islet line), eGFP reporter, cell count. inhibition, % at 2 µM. 130,000 tested, 0.9% active. reporter expression induced with tamoxifen;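 active = inhibition above the mean plus 3 SD, with well images judged a real hit on visual review, cut at about 60% in these data, passing the limit was not always enough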
S1P4 antagonist: S1P4 receptor antagonists, primary screen, cell-based. Sphingosine 1-phosphate receptor 4 (Homo sapiens), O95977. AID 1510, 2009. inhibition, % at 4.98 µM. S1P4-expressing cells, antagonist mode, reporter read-out. 220,000 tested, 0.26% active; in the data active = inhibition above about 29%;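 note: 0% = wells stimulated with agonist and 100% = vehicle wells without agonist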
EP2 cAMP induct: cAMP induction in EP2, EP4, beta2-AR and parental cells, confirmation, counter-screen for EP2 modulator project, cell-based, five parallel assays, C6 glioma, HEK293 | shares compounds with EP2 mod | cAMP HTRF induction; plus low (about EC15) PGE2 agonist | calls only at 20 µM (by protocol) | 1,300 tested, 47% active;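 active = cAMP induction above 50% in the main assay while under 30% in all four parallel counter assays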;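 note: rat C6 glioma cells stably expressing human EP2 receptor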
Starred values were filed as active, the others as inactive; i = inactive; . = not tested or not shown; + = active, no number. Sampled rows, rich in hits. Any-hit rate of the full collection: about 2.4%.

SMILES	S1P3 antagonist	EP2 antag	EP2 mod	S1P4 agonist	Insulin prom inh	S1P4 antagonist	EP2 cAMP induct
O=C(O)c1ccc(-c2ccccc2C(F)(F)F)o1	-8	14	83*	2	.	-13	+
CC(C)OC(=O)c1c(NC(=O)c2ccco2)sc2c1CCCCC2	.	14	58	1	17	-13	i
O=C(Nc1ccccc1)N1CCSc2cc(Cl)ccc21	.	1	17	-3	29	-12	.
Cc1ccc(C)n1-c1ccc(N(C)C)cc1	-3	16	66*	1	-215	-1	i
COc1c(O)cc2oc3cc(O)c(CC=C(C)C)c(O)c3c(=O)c2c1CC=C(C)C	.	16	51	.	.	.	i
CC(=O)OC[C@]1(OC(C)=O)C[C@@]23CC[C@H]4[C@@](C)(CCC[C@@]4(C)C(=O)O)[C@@H]2CC[C@@H]1C3	-10	6	12	2	5	1	.
CCCN(CCC)S(=O)(=O)c1ccc(N2CCCC2=O)c([N+](=O)[O-])c1	-6	10	31	0	17	3	.
COc1cnc(-c2ccccc2)nc1Sc1ccccc1	11	3	41	1	27	-1	.
Cc1ccc(-c2oc3ccccc3c(=O)c2O)cc1	-23	17	-15	0	.	-19	.
CCOC(=O)c1sc(NC(=O)COc2ccc(OC)cc2)c(C#N)c1C	.	8	-3	.	.	.	.
COc1ccccc1C1(NC(=O)CC2NC(=O)c3ccccc32)CCCC1 (stereo unspecified)	.	9	-34	.	.	.	.
COc1ccccc1-c1ccc(NC2CCCC2)nn1	.	19	-39	0	-419	-2	.
Cc1noc(C)c1CSc1nc2sc3c(c2c(=O)n1C)CCCC3	.	6	63*	1	3	-12	i
CCOC(=O)COc1cc(Br)c(/C=N/Nc2ccccc2)cc1OC	.	.	68*	0	.	11	i
[N-]=[N+]=Nc1ccc(C(=O)CSC[C@H](NC(=O)CC[C@H](N)C(=O)O)C(=O)NCC(=O)O)cc1	.	10	82*	.	.	.	+
NC(=O)CSc1nc(-c2ccccc2)nc2c1CCCC2	1	14	-7	1	-47	-8	.
NC1=N[C@@H](c2ccc(Cl)cc2)N(c2ccc(S(=O)(=O)Nc3ncccn3)cc2)C(N)=N1	.	34	38	.	.	.	.
COc1ccc(C2CC(C(F)(F)F)n3nc(C(N)=O)c(Cl)c3N2)cc1OC (stereo unspecified)	2	4	75*	2	.	-8	i
CC(NC(c1ccccc1)c1ccccc1)C(=O)N1CCCc2ccccc21 (stereo unspecified)	-8	8	66*	0	-2	3	i
O=C(NC(=S)Nc1ccc(N2CCOCC2)cc1)c1ccccc1	6	5	-37	1	.	-8	.
O=C(Nc1ccccc1Br)c1ccccc1-c1ccccc1	5	9	70*	2	24	-15	+
O=c1n(Cc2ccccc2F)c2ccccc2n1Cc1ccccc1F	.	18	77*	1	-7	-11	+
CCOC(=O)Cc1csc(NC(=O)c2cc(=O)c3ccccc3o2)n1	-16	9	84*	0	-11	-1	+
CSc1nc(NCc2ccco2)c2ccccc2n1	.	16	65*	-1	-21	-9	i
CC(=O)NC1(c2ccccc2F)CCN(CC(=O)N2CCC(C)CC2)CC1	.	.	-6	.	.	.	.
SMILES	S1P3 antagonist	EP2 antag	EP2 mod	S1P4 agonist	Insulin prom inh	S1P4 antagonist	EP2 cAMP induct
O=C(OCc1ccccc1Cl)c1ccccc1C(=O)c1ccccc1	.	4	82*	-1	-10	-12	+
C/C(=N\N(Cc1ccccc1)c1ccccc1)c1cccnc1	3	9	70*	0	17	14	i
CC(Sc1ccc2ccccc2n1)C(=O)O (stereo unspecified)	.	.	97*	0	26	17	i
O=C(CSc1nnc(-c2ccccc2)n1-c1ccccc1)NCc1ccco1	.	7	11	-1	-29	-8	.
COc1cc(CC(=O)N2CCCC(c3[nH]ncc3-c3cc(C)no3)C2)cc(OC)c1OC (stereo unspecified)	.	.	10	.	.	.	.
NC(=S)Nc1cccc(-c2n[nH]c(=S)o2)c1	-1	26	-1	1	.	-7	.
